From PubChem BioAssay (NCI)
This is part of a sample that, as a whole, favours compounds with a hit. Of some 83,000 tested, about 20% had one in any assay.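 How to read the values: 0–100, growth inhibition (40 = 60% inhibited); 0, no net growth; -100 to 0, cell death (-40 = 40% of starting cells died; -100 = all dead).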 Unmarked numbers belong to inactive results. Active and inactive are the calls of the source. The calls were made as follows: active = growth percent below 10; inactive = the rest.

Assays:
Assay in all cases: NCI-60 one-dose screen, 48 h (100 = growth as untreated, 0 = no growth, -100 = all killed)
Conditions in all cases: 10 µM unless noted
[1] = system: DU-145 prostate
[2] = system: K-562 leukemia
[3] = system: MALME-3M melanoma
[4] = system: MDA-MB-231 breast
[5] = system: RXF 393 renal
[6] = system: SF-268 CNS
[7] = system: SF-295 CNS
[8] = system: SF-539 CNS
[9] = system: UACC-257 melanoma
[10] = system: M14 melanoma

Structure (SMILES)	growth [1]	growth [2]	growth [3]	growth [4]	growth [5]	growth [6]	growth [7]	growth [8]	growth [9]	growth [10]
CC(C)(C)n1cc(-c2ccnc(NCCCNS(=O)(=O)c3ccc(C(F)(F)F)cc3)c2)c(-c2cccc(O)c2)n1	46.3%	3% (active)	-18% (active)	1.39% (active)	-3.46% (active)	36.3%	1.72% (active)	19.8%	17.2%	1.32% (active)
CN(C[C@H]1Cc2c(cccc2N2CCN(c3ncccn3)CC2)CN1)[C@H]1CCCc2cccnc21	55%	8.04% (active)	82.7%	52.9%	57.6%	60%	44.4%	55.5%	55.1%	53.7%
COc1ccc2c(c1)[nH]c(=O)c1c3cccc(F)c3cn21	9.01% (active)	36.4%	50.9%	27.7%	-26.9% (active)	18%	-32.1% (active)	22.8%	44.8%	40.4%
OB(O)c1cccc(-c2nc3ccc4[nH]ncc4c3c3c2CCCC3)c1F	49.5%	66.2%	120%	40.9%	-20.1% (active)	53%	69.3%	8.65% (active)	115%	79.7%
C=C(C)[C@@H]1CC[C@]2(C(=O)N3CCNCC3)CC[C@]3(C)[C@H](CC[C@@H]4[C@@]5(C)C/C(=C/c6ccncc6)C(=O)C(C)(C)[C@@H]5CC[C@]43C)[C@@H]12	113%	97.3%	114%	116%	117%	103%	104%	105%	104%	108%
COc1cccc(CC(C)=C(c2ccc(OCCN3CCCCC3)cc2)c2ccc(OCCN3CCCCC3)cc2)c1	17.8%	-37.3% (active)	-88.5% (active)	-76.8% (active)	-85.5% (active)	-18.9% (active)	-62% (active)	-96.1% (active)	-69.3% (active)	-64.8% (active)
CC(C)(C)n1cc(-c2ccnc(NCCCNS(=O)(=O)c3ccc(Cl)cc3)c2)c(-c2cccc(O)c2)n1	13.1%	-23.3% (active)	-44.5% (active)	-24.4% (active)	-12% (active)	20.7%	-45% (active)	-26.1% (active)	-39.3% (active)	-23.2% (active)
CCCCN(CCCC)C(=O)CC	112%	101%	124%	114%	128%	105%	109%	112%	129%	111%
O=C1CS/C(=N\Nc2cc(=O)[nH]c3ccccc23)N1c1ccccc1	111%	86.8%	96.9%	78.3%	95.6%	86.1%	96.8%	93%	99.9%	104%
CC[N+](CC)=c1cc2oc3cc(N(C)C)ccc3nc-2cc1C	73.8%	55.2%	-25.5% (active)	8.42% (active)	81.7%	2.86% (active)	17.7%	22.2%	-28% (active)	18.2%
c1coc(CNc2ccnc(Nc3ccc(OCCN4CCCCC4)cc3)n2)c1	91.6%	27.6%	110%	82.6%	71.3%	90.4%	95.1%	76.4%	87.3%	102%
COc1cc(/C=C/C(=O)N2CCN(C(=O)/C=C/c3cc(OC)c(OC)c(OC)c3)CC2)cc(OC)c1OC	109%	98.7%	127%	82.7%	121%	118%	122%	103%	94.3%	97.1%
CC(C)(C)Nc1c(-c2cccs2)nc2ncccn12	105%	86.5%	99.9%	108%	98.9%	97.5%	99.5%	97.5%	90.5%	106%
